Laboratory results taken from PubChem BioAssay AID1851 (National Center for Advancing Translational Sciences (NCATS), 2009).
“And” between values parts separate entries of the source, which are not always exact repeats. Identical values can stand only once. The whole screen tested about 16,000 compounds, of which about 4,000 (25%) were called active. Inconclusive results (about 26%) are left out. The call rests on the fitted dose curve; in most records, active means well fitted curve in the direction sought with a large enough effect; inconclusive means small, poorly fitted or top-dose-only effect, or effect the other way; inactive means no such curve, though single readings can be large or run the other way. Only a sample is shown.

target: Cytochrome P450 2C9 (Homo sapiens) (UniProt P11712); experiment: Cytochrome panel assay with activity outcomes; conditions: recombinant CYP, pro-luciferin dealkylation, luminescence, p450-cyp2c9; series mostly up to 57.1 µM; activity, negative = inhibition: at the top concentration
On the % scale 0 is the no-effect control and ±100 the full control effect.

Sequence of Cytochrome P450 2C9 (Homo sapiens) (P11712 whole entry, looked up): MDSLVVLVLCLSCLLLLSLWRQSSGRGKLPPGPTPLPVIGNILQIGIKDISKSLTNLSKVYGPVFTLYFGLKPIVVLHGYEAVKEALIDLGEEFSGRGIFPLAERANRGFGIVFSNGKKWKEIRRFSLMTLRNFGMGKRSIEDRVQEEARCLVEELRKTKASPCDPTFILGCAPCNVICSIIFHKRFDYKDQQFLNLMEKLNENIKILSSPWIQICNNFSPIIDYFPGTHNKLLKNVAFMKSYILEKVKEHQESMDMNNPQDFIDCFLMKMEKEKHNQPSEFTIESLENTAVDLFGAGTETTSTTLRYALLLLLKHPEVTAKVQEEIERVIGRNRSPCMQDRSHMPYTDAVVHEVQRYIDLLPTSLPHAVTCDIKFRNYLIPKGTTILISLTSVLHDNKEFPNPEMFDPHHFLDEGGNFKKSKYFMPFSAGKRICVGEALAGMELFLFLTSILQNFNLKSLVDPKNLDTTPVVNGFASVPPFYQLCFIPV

AC50, inactive:
CCCOc1ccccc1-c1nc2n[nH]nc2c(=O)[nH]1

AC50, active:
COc1ccccc1C(c1nnnn1C(C)(C)C)N1CCN(Cc2ccncc2)CC1 (stereo not given) 0.631 µM
COC(=O)[C@@]1(Cc2ccccc2)[C@H]2c3cc(C(=O)N(C)C)n(Cc4ccsc4Br)c3C[C@H]2CN1C(=O)c1ccccc1 3.98 µM
N#C/C(=N\O)c1nc(-c2ccccc2)cs1 22.4 µM
O=C(CCC(=O)OCc1ccc(C(=O)Oc2ccccc2)cc1)Nc1cccc2ccccc12 15.8 µM
Cc1ccc(NC(=O)CSc2nnc(-c3ccncc3)o2)cc1 3.55 µM
CC(=O)c1ccc(-n2c(CCC(=O)O)ccc2-c2cccs2)cc1 14.1 µM
Cn1c(CNC(=O)Nc2ccccc2)nnc1SCc1ccccc1 8.91 µM
CCOC(=O)c1cc2c(C)n(-c3ccc(C)cc3)c(C)c2ccc1=O 14.1 µM
COC(=O)C1(CC(C)C)C=C2C(=C(c3ccccc3)C(=O)C2C)CN1 (stereo not given) 10 µM
CC(=O)NCCC(=O)Nc1sc2c(c1-c1nc3ccccc3[nH]1)CCCC2 11.2 µM
S=C1NC2=C(C(c3ccc(Br)cc3)N1)N1CCC2CC1 (stereo not given) 22.4 µM
CCCCCN=c1ccn(Cc2ccccc2)c2ccccc12 0.316 µM
Cc1nc(NC(=O)c2ccccc2)sc1-c1csc(Nc2cccc(Cl)c2)n1 3.55 µM
CN(C)c1ncc2nc(-c3ccccc3)c(=O)n(C)c2n1 10 µM
N#Cc1c(-c2cccs2)nc(SCC(=O)c2cccs2)[nH]c1=O 0.708 µM
Cc1cc(-c2c(C)[nH]n(-c3ccccc3)c2=O)n(-c2ccccc2)n1 1.58 µM
COC(=O)[C@@]1(Cc2ccc(F)cc2)[C@H]2c3cc(C(=O)N4CCCC4)n(CCN4CNCC4=O)c3C[C@H]2CN1C(=O)c1ccccc1 7.94 µM
Oc1c(Br)cc(CN(Cc2cc(Br)c(O)c(Br)c2)C2CCCCC2)cc1Br 2.51 µM
CC(C)c1ccccc1-n1c(SCC(=O)N2CCN(c3ccccc3)CC2)nnc1-c1cccnc1 11.2 µM
O=S(=O)(c1cccc2nsnc12)N1CCCC1 3.55 µM
COc1ccc(C(=O)Nc2scc(-c3ccc(Cl)cc3Cl)c2C(N)=O)cc1 0.631 µM
CCCC[C@@H]1C[C@H]1C(NC(=O)c1ccco1)c1ccc(C(=O)OC)cc1 (stereo not given in full) 0.794 µM
O=S1(=O)C=C(SCc2cccc(Cl)c2)Nc2ccccc21 1.58 µM
CCOC(=O)C1=C(c2ccccc2)N=c2s/c(=C\c3ccco3)c(=O)n2C1c1cccs1 (stereo not given) 8.91 µM
O=C(O)Cc1sc(-c2ccc(Cl)cc2)nc1-c1ccccc1 2 µM
Cc1cc(N2CCOCC2)nc(SCc2ccc(Cl)cc2Cl)n1 7.94 µM
CCCC1S/C(=N/N=C/c2ccc(OC)cc2)N(Cc2ccc(OC)cc2)C1=O (stereo not given) 15.8 µM
O=C(Cn1cc(C(=O)c2ccco2)c2ccccc21)NCc1ccco1 14.1 µM
CC(C)=CCc1c2c(c3occ(-c4ccc(O)c(O)c4)c(=O)c3c1O)C=CC(C)(C)O2 3.16 µM

activity, negative = inhibition, inactive:
Cn1cccc1C(=O)N1CCC2(CCN(Cc3ccccc3)CC2)CC1 -9.53%
O=C(Nc1ccc(F)cc1Cl)c1ccc2c(=O)n3c(nc2c1)CCCCC3 -38.3%
O=C(c1cccc(F)c1)N1CCC2(CC1)CCN(c1ccccc1)CC2 -28.2%
COCCn1c(=O)c(C)nc2cnc(N3CCNCC3)nc21 16.1%
FC(F)(F)c1ccccc1-n1ccnc1 -3.84%
O=c1c(-c2ccc(F)cc2)nc2cnc(N3CCOCC3)nc2n1Cc1cccs1 -0.555%
CN(C)CCC=C1c2ccccc2CCc2ccccc21 -10.9%
Cc1cccc(NC(=O)Cn2cccc2)c1 -26.4%
CCCCCC(=O)N1CC2(CC(c3cccc(NC(=O)c4ccccc4)c3)=NO2)C[C@@H]1C(N)=O (stereo not given in full) 20%
CCOC(=O)c1sc2nc3c(cc2c1N)COC(C(C)C)C3 (stereo not given) -14.7%
COc1ccc(C[N+](C)(C)N)cc1OC 13.9% [at 11.4 µM]
CC1(C(=O)CSc2nc3ccccc3s2)CCC(=O)O1 (stereo not given) -21.7%
COCCNc1nc(-c2ccccc2C)nc2ccccc12 -5.55% [at 2.29 µM]
COc1cccc(NC(=S)NN2CCN(C)CC2)c1 -10.9%
Cc1nc2sccn2c(=O)c1Cl -7.69%
CS(=O)(=O)Nc1cccc(-c2ccc3ncnc(N4CCNCC4)c3c2)c1 -12.1% [at 2.29 µM]
COc1cccc(-c2nc(NCCNC(C)=O)c3ccccc3n2)c1 22.4% [at 2.29 µM]
COc1ccccc1NC(=O)N1CCCC1C(=O)NCc1ccc2c(c1)OCO2 (stereo not given) -21.5%
COc1ccc2oc(=O)c(NC(=O)C3CCCCC3)cc2c1 -3.66%
CCNc1nc(NCC)nc(ON=C(C)C)n1 -8.7%
O=C(O)C1CCCCC1C(=O)Nc1cc(Cl)ccc1Cl (stereo not given) -16%
CC(C)CN1CCCC2(CCN(C(=O)c3cnccn3)CC2)C1 4.58%
C#CCCCO/N=C1/C[C@@H](O)[C@@H](O)[C@@H]2[C@@H]3C(=O)N(C4CCCCC4)C(=O)[C@H]3CC[C@H]12 6.11% [at 11.4 µM]
O=C1C[C@@H](O)[C@@H](O)[C@H]2[C@@H]3C(=O)N(C4CCCCC4)C(=O)[C@@H]3CC[C@H]12 14.6% [at 11.4 µM] and -0.457% [at 11.4 µM] and -8.99% [at 11.4 µM]
CC(=O)NCCNc1ccnc(-c2ccccc2C(F)(F)F)n1 9.95% [at 2.29 µM]
C[C@H](N)CCCC(C)(C)O -15.2% [at 25.6 µM]
CCN1C(=O)[C@H]2[C@H]3[C@H](O)[C@H](O)C/C(=N/OC[C@@H](C)[C@H](OCc4ccccc4)C(C)C)[C@@H]3CC[C@@H]2C1=O 19.1% [at 11.4 µM]
Cn1c(CCN2CCCCC2)nc2cc([N+](=O)[O-])ccc21 -0.958%
CCOC(=O)c1c(NC(=O)c2ccc(N3CCOCC3)c([N+](=O)[O-])c2)sc(C)c1C -13.2%
CN1CCN(S(=O)(=O)c2ccc3[nH]cc(C(=O)O)c(=O)c3c2)CC1 -21.4%
COc1cccc(-c2ccc3ncnc(NCc4cnc(C)cn4)c3c2)c1 -22.3% [at 2.29 µM]
CO[C@H]1COC(=O)C/C=C\[C@H](C)COC(=O)[C@@H](C)NC(=O)C/C=C\[C@@H]1C -24.8% [at 11.4 µM]
O=C(c1ccncc1)N1CCC2(CC1)CN(c1ccc(-c3ccccc3)cc1)C2 -20.9%
CC1(C)CC(NCc2ccc3c(c2)OCO3)CCO1 (stereo not given) 5.26%
O[C@]1(c2ccccc2)c2ccccc2NC2=NCCN21 3.96% [at 11.4 µM]
CSc1ccc(NC(=O)Nc2cc(C)ccn2)cc1 -15.6% [at 11.4 µM]
CCNc1ncc2nc(-c3ccc(F)cc3)c(=O)n(C)c2n1 -2.41%
COc1ccccc1-c1ccc2ncnc(NCCN3CCOCC3)c2c1 -10.8% [at 2.29 µM]
O=C(/C=C\C=C/c1ccc2c(c1)OCO2)N1CCCCC1 -34.7% [at 25.6 µM]
Cc1c(C)c(C)c(CC2(C)CSC2)c(CC2(C)CSC2)c1C 11.8% [at 11.4 µM]
CN(C(=S)NC(=O)c1ccccc1Br)C1CCCCC1 -17.8%
CCN(CC)C(=O)CSc1nnc(C2CCCCC2)o1 7.48%
C[N+](C)(C)c1nc(N)nc2c1ncn2[C@H]1O[C@@H](CO)[C@@H](O)[C@H]1O 12.2% [at 11.4 µM]
CCn1ncc(/C=C/C(=O)NCc2cn(C)nc2C)c1C 24.1%
Cc1cnc(CNc2cc(-c3ccc(C(=O)N(C)C)cc3)ncn2)cn1 23.4% [at 2.29 µM]
COc1ccccc1CNc1ccnc(-c2ccc(C(=O)N(C)C)cc2)n1 -10.3% [at 2.29 µM]
O=C(O)CNC(=O)[C@@H](CS)Cc1ccccc1 11.8% [at 25.6 µM]
COc1ccc(S(=O)(=O)N(CCc2ccccc2)CC(=O)N2CCOCC2)cc1 -22.5%
O=C(Nc1c(C(=O)N2CCOCC2)cnn1-c1ccccc1)c1ccco1 4.62%
O=C(Cn1cnc([N+](=O)[O-])c1)NCc1ccc(F)cc1 -25.7%
Nc1ccc(S(=O)(=O)Nc2ccccn2)cc1 11.1% [at 25.6 µM]
CCOC(=O)c1cc(NC(=O)c2ccc(C)cc2)c(=O)oc1-c1ccccc1 -18%
Cn1c(=NC(=O)CCl)sc2ccccc21 7.79%
C=CCn1c(=O)c2c(nc(-c3ccc(S(=O)(=O)O)cc3)n2C)n(C)c1=O 23.6%
O=C(c1cc(C(F)(F)F)cc(C(F)(F)F)c1)N1CCC[C@@]2(CCN(Cc3nccs3)C2)C1 -1.58%
COCCCNC(=O)C1CC(=O)N(Cc2ccc(OC)cc2)C1 (stereo not given) 7.71%
Cc1[nH]c2ccccc2c1/C=C/c1cc[n+](C)cc1 23.4%
CN(C)c1ncc2nc(-c3ccc(F)cc3)c(=O)n(Cc3cccs3)c2n1 -2.96%
CCOC(=O)N/N=C/c1ccc(F)cc1 -11%
N#CCCn1c(=O)c(-c2ccccc2)nc2cnc(Nc3ccccc3)nc21 16.4%
